# Pf growth 96h: P. falciparum growth inhibition at 96 hour, primary screen for plastid delayed-death inhibitors | 320,000 tested, 6.9% active | P. falciparum luciferase reporter growth, 96 h | Potency, µM (top dose mostly 28.7 µM), without a hit: at the top dose activity change, negative = inhibition, actives largely listed as inhibitors; note: potency is the fitted concentration of half-maximal effect
#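 Two-generation exposure (96 h) targets delayed-death phenotype. Reporter parasites carrying integrated firefly luciferase, in red cells at 2% hematocrit and 0.05% parasitemia final, kept at 37 C, 5% CO2; luminescence loss indicates inhibition.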
# HCV inhibitor: HCV inhibition; Potency, µM (highest dose often 41.8 µM), inactives show top-dose activity change, negative = inhibition, actives largely listed as inhibitors; AID 651820; 340,000 tested, 3.4% active; Huh7.5.1 HCVcc-Cre infection, luciferase reporter, 44 h; note: potency is the fitted concentration of half-maximal effect
#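 Reporter virus HCVcc-Cre (~0.5 moi) infects cells exposed to compound; seeding density 1,000 cells/well with 4 h settling beforehand. Luminescence, 15 sec read, taken 44 h post-infection following a 15 min RT substrate incubation.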
# HCMV inh: blocks human cytomegalovirus replication; HFF cells, HCMV-luciferase reporter, 72 h; hits give low values; 410,000 tested, 4.5% active; activity change, negative = inhibition, % at 57.5 µM; AID 1259415; in the data active = activity change below about -60%; inconclusive = no clear call, values can overlap the other calls; inactive = above about -39%
#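 Human foreskin fibroblasts infected with luciferase-reporter HCMV at MOI 1 PFU/cell, compounds at two doses. Luciferase measured 72 h post infection; normalized to buffer-only basal and Salinomycin (10uM) controls.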
# Pf growth 48h: inhibits P. falciparum growth in the first generation, 48 h | 310,000 tested, 5.9% active | P. falciparum luciferase growth in erythrocytes, 48 h | Potency, µM (highest dose often 28.7 µM), for the others: at the top dose activity change, negative = inhibition, hits mostly inhibitors; note: potency is the fitted concentration of half-maximal effect
#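 Luminescence readout; reporter = integrated firefly luciferase in P. falciparum. RBC culture at 2% hematocrit, 0.1% parasitemia final, 37 C/5% CO2; decreased signal taken as growth inhibition.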
# * marks the source's active call; other numbers are inactive results; i = inactive; ? = inconclusive; . = no result given; [ ] = dose if it differs, or a comment. Compounds with a hit are over-represented: about 13% of the library has one in this group of screens. Unless noted, calls come from the whole dose curve; as a rule, active = well fitted inhibition curve with a large enough effect; inconclusive = small, poorly fitted or top-dose-only effect, or another doubt; inactive = no such curve, though single readings can be large or run the other way. % is set by controls: 0 for no effect and ±100 for the full control effect.
SMILES,Pf growth 96h,HCV inhibitor,HCMV inh,Pf growth 48h
COc1ccc(S(=O)(=O)N2CCN(C(=O)c3cccc(S(=O)(=O)N4CCCC4)c3)CC2)cc1,.,.,-9,.
CCc1nn(CC(=O)NCCC(C)C)c(=O)c2cc3occc3n12,.,.,-19,.
CC1Cc2nc(SCC(=O)N3CCCc4ccccc43)n(C)c(=O)c2S1 (centres undefined),?,11µM*,0,?
COCCCNc1ncnc2onc(-c3ccc(F)cc3)c12,.,.,-12,.
COc1cccc(N2C(=O)C(CC(=O)Nc3ccc(F)cc3)N(CCC3=CCCCC3)C2=O)c1 (centres undefined),.,.,-5,.
CCc1nc(SCCO)c2oc3ccccc3c2n1,80%,10µM*,36,?
CN(C)CCN(C(=O)c1ccc2c(c1)CCCC2)c1nc2c(F)cccc2s1,-25%,-15%,14,7%
COc1cc(C(=O)NC(C)c2ccc(S(N)(=O)=O)cc2)ccc1OCC(=O)N1CCOCC1 (centres undefined),5%,.,5,59%
CCN1C(=O)c2ccccc2S(=O)c2ccc(C(=O)N3CCN(c4ccc(F)cc4)CC3)cc21 (centres undefined),.,.,-4,.
COc1ccc(OC)c(NC(=O)c2cc(-c3c(C)cc(C)cc3O)n[nH]2)c1,-19%,10µM*,9,?
COCCNC(=O)C1CC(=O)N(C2CCCCC2)C1 (centres undefined),-1%,4%,6,24%
COc1cccc(OC)c1OCCCCN1CCCCC1,13µM*,5%,28,?
O=C(Cc1cccc2ccccc12)NCCOc1ccccc1F,34%,0%,-63*,-8%
COc1ccccc1NC(=S)NCC1CCCCC1,4%,?,-66*,3%
O=C(c1cc(Cl)ccc1Cl)N1CCOCC1,13µM*,-2%,-6,25%
COc1cc(C(=O)NNC(=O)COc2cccc(F)c2)ccc1OCC(=O)N1CCOCC1,-10%,-6%,-70*,12%
COc1ccc(OC)c(CCNC(=O)CN2C(=O)COc3ccc(S(=O)(=O)N4CCC(C)CC4)cc32)c1,.,.,-26,.
COC(=O)C1=C(CS(=O)(=O)c2cc(Cl)ccc2OC)NC(=O)NC1c1ccccc1 (centres undefined),.,.,-15,.
Cc1ccc(OCC(=O)c2cc(C)n(C)c2C)c([N+](=O)[O-])n1,-15%,26%,-71*,53%
CC(C)[C@@H](C)/C=C/[C@@H](C)[C@H]1CC[C@@H]2[C@]1(C)CCC1[C@]23C=C[C@]2(C[C@@H](O)CC[C@]12C)N(C(=O)Cc1ccccc1)O3 (some centres undefined),.,.,28,.
COc1ccc(-c2csc(C3=C(O)CN(Cc4ccc(S(N)(=O)=O)cc4)C3=N)n2)cc1OC,.,-16%,-7,57%
COc1ccc(-c2csc3nc(C)nc(N4CCC(C)CC4)c23)cc1OC,-22%,?,36,-6%
CC(C)c1ccc2c(c1)CCC1C(C)(CN)CCCC21C (centres undefined),10µM*,?,-27,?
O=C(NC1CCCCC1)c1cccc(OCc2ccccc2)c1,?,14µM*,?,-21%
CC(=O)Nc1ccc(S(=O)(=O)N2CCN=C2SCc2ccc(F)cc2)cc1,15µM*,?,-18,?
SMILES,Pf growth 96h,HCV inhibitor,HCMV inh,Pf growth 48h
COc1cccc(CNC(=O)c2c(C)oc3nc(C)nc(N4CCOCC4)c23)c1,.,.,-13,.
O=S(=O)(c1cnc[nH]1)N1CCc2ccccc21,8.3µM*,-1%,45,-12%
C/C(=N\Nc1cccc2ccccc12)c1c(O)n(Cc2ccccc2)c(=O)[nH]c1=O,?,-6%,20,15µM*
CCOc1ccc(NS(=O)(=O)c2cc(OCC(N)=O)c(C)cc2Cl)cc1,3.7µM*,36%,-2,1.5µM*
COC(=O)[C@@]1(Cc2ccc(F)cc2)[C@H]2c3cc(C(=O)N(C)C)n(CCc4ccc(OC)c(Br)c4)c3C[C@H]2CN1C(=O)c1ccccc1,5.9µM*,0%[8.37 µM],?,?
CCOC(=O)c1ccc(NC(=O)CCc2nc(-c3cccc(C)c3)no2)cc1,.,8.9µM*,-32,?
COc1ccc(CN2CCN(Cc3ccc4ccccc4c3)CC2)cc1OC,126%,?,-65*,-21%
CN1CCN(Cc2nc3ccccc3c(=O)n2Cc2nc(-c3ccc([N+](=O)[O-])cc3)cs2)CC1,2.6µM*,?,?,?
CCN(CC)CCN(Cc1cc2cc(C)cc(C)c2[nH]c1=O)C(=S)NCc1ccco1,7%,1%,?,?
COc1cccc(S(=O)(=O)N(C)C[C@@H]2Oc3ncc(Br)cc3C(=O)N([C@H](C)CO)C[C@@H]2C)c1,.,.,-10,.
Cc1c(C(=O)Nc2ccccc2F)cnn1-c1ccccc1,197%,5%,38,108%
CCCC(C(=O)NCc1cccc(Cl)c1)N1Cc2ccccc2C1=O (centres undefined),.,.,-4,.
COc1ccc2c(c1)CCc1c(C(=O)Nc3ccc(F)c(Cl)c3)noc1-2,.,.,64,.
CCC1(c2ccccc2)CN(C)C1=O (centres undefined),.,.,-79*,.
O=C(Nc1cnn(Cc2ccccc2)c1)c1nc2ncccn2n1,2.6µM*,-26%,64,84%
COc1ccc(C(C)(O)c2nc(-c3ccccc3)cs2)cc1 (centres undefined),.,.,-78*,.
COc1ccccc1CNS(=O)(=O)c1ccc(-n2cnnn2)c(OC)c1,9.3µM*,-9%,4,6%
Cc1nc2ccccc2c(=O)n1NC(=O)c1c(F)cccc1F,32%,2%,-69*,0%
CC1Sc2ccc(S(=O)(=O)CCC(=O)N3CCN(c4ccccc4F)CC3)cc2NC1=O (centres undefined),-26%,?,-70*,?
Cc1ccc(C)c(N2N=C(C(=O)Nc3cccc(S(=O)(=O)N4CCCCC4)c3)CCC2=O)c1,4.7µM*,-13%,-10,4.7µM*
Cc1cccc(NC(=O)c2cccc(NC(=O)c3ccco3)c2)c1,.,-4%,-1,.
COc1ccc(-c2cn3nc(N4CCC(C(=O)Nc5ccc(C)cc5)CC4)sc3n2)cc1,.,.,0,.
CCC(C)Sc1nc(O)c(Cc2ccccc2)c(=O)[nH]1 (centres undefined),2.6µM*,-2%,23,.
COCC(=O)N1CCC(n2nnc3cc(C(F)(F)F)ccc32)CC1,5.2µM*,10%,-7,20%
Cc1sc2ncnc(Sc3ccccc3C(=O)Nc3ccc(Br)cc3)c2c1C,6.6µM*,5.6µM*,-27,9.3µM*
Cc1cccc(OCC(=O)NCc2ccc3c(c2)CCN3C(=O)c2ccc(Cl)cc2)c1,.,.,23,.
CS(=O)(=O)Nc1ccc(C(=O)Nc2ccccc2Cl)cc1,?,-1%,-34,19%
Cc1ccc(S(=O)(=O)NCC(c2ccc(N(C)C)cc2)N2CCc3ccccc32)cc1C (centres undefined),.,.,-20,.
COc1cccc(Cn2c(Oc3cc(C)cc(C)c3)nc3c2c(=O)n(C)c(=O)n3C)c1,.,.,10,.
